# Laboratory results taken from PubChem BioAssay (NCI).
# The panel holds about 83,000 compounds, 20% with a hit somewhere; the sample as a whole holds those more often.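 Plates (96-well) were seeded with cells, treated with compound at one concentration, and incubated for 48 hours before percent growth was determined.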 Values without a mark were called inactive. The source made the active and inactive calls. The calls were made as follows: active = growth percent below 10; inactive = the rest.
# Legend:
# Assay in all cases: NCI-60 one-dose screen, 48 h (100 = growth as untreated, 0 = no growth, -100 = all killed)
# Details in all cases: 10 µM unless noted
# SR leukemia = system: SR leukemia
# RPMI-8226 leukemia = system: RPMI-8226 leukemia
# OVCAR-8 ovarian = system: OVCAR-8 ovarian
# OVCAR-5 ovarian = system: OVCAR-5 ovarian
# OVCAR-4 ovarian = system: OVCAR-4 ovarian
# SK-OV-3 ovarian = system: SK-OV-3 ovarian
# IGROV1 ovarian = system: IGROV1 ovarian
# OVCAR-3 ovarian = system: OVCAR-3 ovarian
# HS 578T breast = system: HS 578T breast
# NCI/ADR-RES ovarian = system: NCI/ADR-RES ovarian
# T-47D breast = system: T-47D breast
# BT-549 breast = system: BT-549 breast
# MDA-MB-435 melanoma = system: MDA-MB-435 melanoma
# SW-620 colon = system: SW-620 colon
# MCF7 breast = system: MCF7 breast
# HCT-116 colon = system: HCT-116 colon
# HCC-2998 colon = system: HCC-2998 colon
# KM12 colon = system: KM12 colon
SMILES,growth (SR leukemia),growth (RPMI-8226 leukemia),growth (OVCAR-8 ovarian),growth (OVCAR-5 ovarian),growth (OVCAR-4 ovarian),growth (SK-OV-3 ovarian),growth (IGROV1 ovarian),growth (OVCAR-3 ovarian),growth (HS 578T breast),growth (NCI/ADR-RES ovarian),growth (T-47D breast),growth (BT-549 breast),growth (MDA-MB-435 melanoma),growth (SW-620 colon),growth (MCF7 breast),growth (HCT-116 colon),growth (HCC-2998 colon),growth (KM12 colon)
COc1ccc(S(=O)(=O)NCCNc2nccc(-c3c(-c4cccc(N)c4)nc4sccn34)n2)cc1,107%,96%,98.2%,121%,82.4%,108%,98%,100%,97.9%,101%,75.9%,82.8%,103%,113%,90.8%,98%,122%,64.6%
CC1=C(C)C(=O)OC([C@](C)(O)[C@]2(O)CC[C@@]3(O)[C@@H]4C[C@H]5O[C@]56CC=CC(=O)[C@]6(C)[C@H]4CC[C@]23COC(=O)c2ccc(C)o2)C1 (some centres not stated),2.88% (active),-17.3% (active),-13.8% (active),-69.8% (active),-32.9% (active),-51.7% (active),-54.4% (active),-96.2% (active),3.52% (active),14.5%,-57.1% (active),-49.3% (active),-76.9% (active),-55.6% (active),-66.2% (active),-43.5% (active),-73.7% (active),-69% (active)
Cc1ccccc1CCO,88.7%,108%,100%,95.9%,106%,98%,95.4%,106%,100%,101%,96.9%,95.1%,108%,94.7%,91.1%,93.6%,92.6%,109%
O=C1/C(=C/c2ccc(Cl)c(Cl)c2)CN(C(=O)CCN2CCC(=NO)CC2)C/C1=C\c1ccc(Cl)c(Cl)c1,-14% (active),-37.2% (active),-95.5% (active),-71.3% (active),-96.6% (active),-55.7% (active),-63.3% (active),-97.8% (active),-28.5% (active),-60.2% (active),-79.9% (active),-87.9% (active),-93.8% (active),-62.9% (active),-53.8% (active),-47.1% (active),-77.1% (active),-80.9% (active)
COc1ccc(C(=O)c2sc3nc4c(cc3c2N)CCCC4)cc1OC,-7.02% (active),10.4%,43.1%,86.9%,60.7%,71.6%,35.9%,20.6%,74%,19.7%,15.5%,24.1%,-9.21% (active),34.6%,27.1%,19.4%,109%,26.9%
O=c1c2cccc3c(Nc4ccccn4)ccc(c32)c2nc3ccccc3n12,10.2%,49%,75.4%,83.3%,69.1%,89.1%,56.6%,70%,111%,74.6%,46.6%,87.4%,99.4%,77.1%,28.7%,65%,68.5%,74.8%
O=C1c2cc3c(cc2-c2c1c1cc(Cl)c(Cl)cc1c(=O)n2CCCn1ccnc1)OCO3,-13.4% (active),-0.183% (active),8.55% (active),25.9%,30.1%,-3.8% (active),24.4%,5.18% (active),66.7%,4.47% (active),0.538% (active),19.1%,18.5%,25.6%,1.23% (active),3.49% (active),28.6%,6% (active)
COc1ccc(/C=N\NC(=O)c2ccncc2)cc1O,95.7%,104%,98.5%,110%,87.8%,87.8%,98.4%,104%,110%,102%,87.3%,98.1%,98.5%,107%,95.7%,94.1%,101%,94.2%
CCCCCN(CCCCC)CCC[C@@H](C)[C@H]1CC[C@H]2[C@@H]3[C@H](OCCCN)C[C@@H]4C[C@H](OCCCN)CC[C@]4(C)[C@H]3C[C@H](OCCCN)[C@]12C,19.2%,-17.7% (active),55.3%,66.2%,85.2%,93.2%,29.6%,107%,66.9%,76%,68.1%,55%,-13.6% (active),45.9%,74.8%,22.7%,59.6%,22.5%
